Source: PubChem BioAssay (NCATS)
Inconclusive results are not listed. Active and inactive are the calls of the source. Calls come from the whole dose curve; as a rule, active = well fitted curve in the direction sought with a large enough effect; inconclusive = small, poorly fitted or top-dose-only effect, or another doubt; inactive = no such curve, though single readings can be large; an effect the other way counts as inactive or inconclusive.

Tests used:
[1] = SW1088 Cancer Cell Toxicity qHTS against the NCATS CANVASS Library (AID 1347350); settings: SW1088 viability, CellTiter-Glo luminescence, 72 h; series mostly up to 38.3 µM; note: nearly all actives have a fitted effect of over 75% in size; note: potency is the fitted concentration of half-maximal effect
Procedure, shortened: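 Per well, 1000 cells; exposure 72 h with compound at 11 final concentrations; readout CellTiter-Glo luminescence.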

[2] = HEK293 18hr Apoptosis Induction qHTS against the NCATS CANVASS Library (AID 1347357); settings: HEK293 caspase-3/7 Caspase-Glo luminescence; series mostly up to 46.1 µM
Procedure, shortened: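 Caspase-3/7 luminescence (DEVD substrate, Caspase-Glo) after 18 h compound exposure of HEK293 cells, 500 cells/well; 11-point series; doxorubicin titration as control.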

[3] = HPAF-II 12hr Apoptosis Induction qHTS against the NCATS CANVASS Library (AID 1347358); settings: HPAF-II caspase-3/7 Caspase-Glo luminescence; series mostly up to 46.1 µM
Procedure, shortened: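 Caspase-Glo 3/7 luminescence (DEVD substrate) reports caspase activity in HPAF-II cells after 12 h compound treatment at 37 degrees C. Compounds were tested in an 11-point series. Doxorubicin served as control.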

[4] = HEK293 24hr Apoptosis Induction qHTS against the NCATS CANVASS Library (AID 1347359); settings: HEK293 caspase-3/7 activation, Caspase-Glo luminescence; series mostly up to 46.1 µM
Procedure, shortened: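 HEK293 cells (500/well, DMEM + 10% FBS) were exposed to compounds in an 11-point series for 24 hours at 37 degrees C, then caspase-3/7 activity was read by Caspase-Glo DEVD luciferase luminescence after 15 min.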

[5] = HPAF-II 18hr Apoptosis Induction qHTS against the NCATS CANVASS Library (AID 1347360); settings: HPAF-II caspase-3/7 luminescence; series mostly up to 46.1 µM
Procedure, shortened: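 Caspase-Glo 3/7 luminescence (DEVD substrate) after 15 min RT; HPAF-II, 500 cells/well, 18 h compound exposure at 37 degrees C, qHTS series; doxorubicin control 0.1nM - 4uM.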

[6] = HEK293 12hr Apoptosis Induction qHTS against the NCATS CANVASS Library (AID 1347361); settings: HEK293 caspase-3/7 Caspase-Glo luminescence; series mostly up to 46.1 µM
Procedure, shortened: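 500 HEK293 cells/well; cpds pin-transferred, 11-pt conc series; 12 h, 37 degrees C/5% CO2; Caspase-Glo 3/7 added, 15 min RT dark; luminescence.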

[7] = target: Luciferin 4-monooxygenase (Photinus pyralis) (UniProt P08659); experiment: Firefly luciferase counterscreen qHTS: Assay Interference Panel against the NCATS CANVASS Library (AID 1347363); settings: purified firefly luciferase, luminescence inhibition, 5 min; series mostly up to 57.5 µM
Chain of Luciferin 4-monooxygenase (Photinus pyralis) (P08659 whole entry, looked up): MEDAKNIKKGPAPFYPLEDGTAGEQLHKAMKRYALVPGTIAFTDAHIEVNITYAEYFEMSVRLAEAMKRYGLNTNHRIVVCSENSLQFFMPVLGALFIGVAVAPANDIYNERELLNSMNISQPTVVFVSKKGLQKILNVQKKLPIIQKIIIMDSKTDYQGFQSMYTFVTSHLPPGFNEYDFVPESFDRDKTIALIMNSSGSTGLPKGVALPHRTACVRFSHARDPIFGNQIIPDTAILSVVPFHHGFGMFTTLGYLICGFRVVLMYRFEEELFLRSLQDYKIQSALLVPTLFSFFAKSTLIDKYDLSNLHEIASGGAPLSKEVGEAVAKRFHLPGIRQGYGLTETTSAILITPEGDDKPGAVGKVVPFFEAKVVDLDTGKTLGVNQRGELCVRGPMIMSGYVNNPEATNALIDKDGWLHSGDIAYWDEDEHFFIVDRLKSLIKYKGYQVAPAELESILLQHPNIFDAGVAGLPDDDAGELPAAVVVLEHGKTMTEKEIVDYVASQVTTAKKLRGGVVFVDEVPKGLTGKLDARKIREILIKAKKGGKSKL
Procedure, shortened: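 Purified P. pyralis luciferase was added to compounds (11-point series) preincubated 15 min at room temperature with substrate containing 0.013 mM D-luciferin and 0.013 mM ATP; luminescence was read after 5 min.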

[8] = KB-3-1 Cancer Cell Toxicity qHTS against the NCATS CANVASS Library (AID 1347366); settings: KB-3-1 viability, CellTiter-Glo luminescence, 72 h; series mostly up to 46.1 µM; note: nearly all actives have a fitted effect of over 75% in size; note: potency is the fitted concentration of half-maximal effect
Procedure, shortened: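 500 KB-3-1 cells/well; compounds pin-transferred, 11-pnt series; 72 hr, 37C/5% CO2; CellTiter-Glo, 10 min RT; luminescence read-out.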

[9] = G06 Cancer Cell Toxicity qHTS against the NCATS CANVASS Library (AID 1347368); settings: G06 dog glioma cells, viability ATP luminescence, 72 h; series mostly up to 46.1 µM; note: nearly all actives have a fitted effect of over 60% in size; note: potency is the fitted concentration of half-maximal effect
Procedure, shortened: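 ATP luminescence (CellTiterGlo) readout of cytotoxicity. Canine G06 glioma cells, 500/well, 72 hr incubation at 37C with compounds; bortezomib titration served as control.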

[10] = target: Nuclear receptor subfamily 1 group I member 3 (Homo sapiens) (UniProt Q14994); experiment: qHTS for Constitutive Androstane Receptor (CAR) Antagonist screened against the NCATS CANVASS Library (AID 1347372); settings: HepG2-hCAR-CYP2B6 luciferase, CITCO-stimulated antagonist mode; series mostly up to 46.1 µM; note: potency is the fitted concentration of half-maximal effect
Chain of Nuclear receptor subfamily 1 group I member 3 (Homo sapiens) (Q14994 whole entry, looked up): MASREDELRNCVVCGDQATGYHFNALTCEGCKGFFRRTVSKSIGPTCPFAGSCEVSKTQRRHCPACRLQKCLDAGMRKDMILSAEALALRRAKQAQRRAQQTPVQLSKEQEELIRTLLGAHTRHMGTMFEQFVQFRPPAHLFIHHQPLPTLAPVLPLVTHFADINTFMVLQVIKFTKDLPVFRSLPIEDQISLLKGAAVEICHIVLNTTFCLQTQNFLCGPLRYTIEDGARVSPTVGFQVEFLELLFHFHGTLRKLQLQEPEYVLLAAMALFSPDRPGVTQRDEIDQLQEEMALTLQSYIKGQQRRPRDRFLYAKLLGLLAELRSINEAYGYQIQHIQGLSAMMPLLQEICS
Procedure, shortened: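 Cells were seeded and left 4hr to attach, then received compound at 11 concentrations and 50 nM CITCO. Following 24hr incubation, fluorescence viability and luciferase luminescence were read sequentially.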

[11] = target: Nuclear receptor subfamily 1 group I member 3 (Homo sapiens) (UniProt Q14994); experiment: qHTS for Constitutive Androstane Receptor (CAR) Agonist screened against the NCATS CANVASS Library (AID 1347373); settings: HepG2-hCAR-CYP2B6 luciferase reporter, ONE-Glo luminescence; series mostly up to 46.1 µM;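 note: every well also contained 1.5 µM PK11195 alongside the test compound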
Procedure, shortened: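 Luciferase read-out (ONE-Glo, 30 min RT) of CYP2B6-2.2kb promoter activity in double-stable HepG2-hCAR cells after 24hr compound exposure with 1.5uM PK11195 present; viability measured first by CellTiter-Fluor.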

[12] = 10-beta competent E. coli microbial cell viability qHTS against the NCATS CANVASS Library (AID 1347376); settings: E. coli 10-beta viability, BacTiter-Glo ATP luminescence, overnight; series mostly up to 46.1 µM
Procedure, shortened: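 Luminescence from BacTiter-Glo ATP detection served as the viability read-out; bacteria (0.2 OD) had been incubated overnight at 37C with pin-transferred compounds at 11 concentrations.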

[13] = DH5-alpha competent E. coli microbial cell viability qHTS against the NCATS CANVASS Library (AID 1347377); settings: BacTiter-Glo ATP luminescence, overnight; series mostly up to 46.1 µM
Procedure, shortened: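 Luminescent ATP read-out (BacTiter-Glo, 20 min RT) after overnight 37C culture of DH5-alpha E. coli with compounds; daunomycin control at 0.2 nM–9.2 uM final.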

[14] = qHTS for Inflammasome Signaling Inhibitors: IL-1-beta AlphaLISA screen against the NCATS CANVASS Library (AID 1347379); settings: THP-1 LPS/ATP, IL-1B AlphaLISA secretion, 16 h; series mostly up to 57.5 µM;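 note: human THP-1 cells primed with LPS then triggered with ATP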;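 for Potency: secreted IL-1B measured as AlphaLISA emission at 615 nm; potency is the fitted concentration of half-maximal effect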
Procedure, shortened: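 THP-1, 1 hr compound pre-incubation, then LPS 250 ng/mL + ATP 1.25 mM (final); 16 hr total with compound; IL-1B AlphaLISA, ex 680/em 615 nm; 11-point qHTS, up to 57.5 uM final.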

[15] = Inflammasome Signaling qHTS Counterscreen: IL-1-beta AlphaLISA counterscreen against the NCATS CANVASS Library (AID 1347381); settings: Purified IL-1beta AlphaLISA signal interference counterscreen; series mostly up to 57.5 µM;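 note: cell-free check with purified IL-1β in medium and no THP-1 cells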
Procedure, shortened: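 Here, no cellular stimulation occurs; compounds in an 11-point series meet 4 pg purified IL-1-beta directly. Bead-based AlphaLISA detection follows (1 h acceptor/antibody, then 30 min donor, dark, room temperature), with excitation at 680 nm.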

[16] = qHTS assay for small molecule disruptors of mitochondrial membrane potential screened against the NCATS CANVASS Library (AID 1347389); settings: HepG2 mitochondrial membrane potential, m-MPI red/green ratio, 1.5 h; series mostly up to 46.1 µM; note: nearly all actives have a fitted effect of over 60% in size; note: potency is the fitted concentration of half-maximal effect
Procedure, shortened: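 Red/green fluorescence ratio read-out: J-aggregates ex 540/em 590 nm, monomers ex 490/em 535 nm. HepG2, 1 hr compound treatment, then 30 min Mito-MPS dye at 37C. 11-pt qHTS concentration series.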

[17] = qHTS for inhibitors of Wild type Zika virus screened against the NCATS CANVASS Library (AID 1347396); settings: Vero cells, Zika virus CPE, CellTiter-Glo, 72 h; series mostly up to 45.9 µM;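 note: ATP luminescence of surviving cells so rescue from viral cell killing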
Procedure, shortened: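 Vero 766 (African green monkey) cells, 1000 per well, attached overnight, then compounds were added in an 11-point series before wild-type Zika virus infection. After 72 h at 37C, cell viability was read as CellTiter Glo luminescence.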

[18] = MCF7 Cancer Cell Toxicity qHTS against the NCATS CANVASS Library (AID 1347369); settings: MCF7 viability, ATP luminescence (CellTiter-Glo), 72 h; series mostly up to 46 µM
Procedure, shortened: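 Luminescent ATP signal (CellTiterGlo) served as the cytotoxicity read-out after MCF7 breast cancer cells had been incubated 72 hr at 37C with natural products in an 11-point titration.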

[19] = J3T Cancer Cell Toxicity qHTS against the NCATS CANVASS Library (AID 1347371); settings: J3T dog glioma viability, ATP luminescence, 72 h; series mostly up to 46.1 µM; note: potency is the fitted concentration of half-maximal effect
Procedure, shortened: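 Dog glioma J3T, 500 cells/well; cpd 11-pt qHTS; 72 hr, 37C/5% CO2; CellTiterGlo ATP luminescence readout.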

[20] = qHTS for H2AX Agonists against the NCATS CANVASS Library (AID 1347378); settings: CHO-K1 H2AX phosphorylation, HTRF TR-FRET, 3 h; series mostly up to 76.9 µM
Procedure, shortened: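 TR-FRET readout (ex 320 nm, em 665/620 nm ratio) of phospho-H2AX (S139) in CHO-K1 lysates. Cells treated 3 hr at 37C with compound titration, 0.76% DMSO; lysis 30 min, antibody detection 24 hr at RT.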

Measured: Potency

Cc1cc(C)c(O)c(C(=O)CC2CC(=O)NC(=O)C2)c1
active: [8] 13.2 µM | [9] 2.64 µM | [10] 14.8 µM
not listed: [18] | [19] | [20]
inactive: all other assays above

CC(C)=CCC/C(C)=C/Cc1cc([C@@H]2CC(=O)c3c(cc(O)c(CC=C(C)C)c3O)O2)ccc1O
active: [1] 14.9 µM | [16] 23.4 µM
not listed: [11]
inactive: all other assays above

COC(=O)c1cc2cc3c(c(O)c2c(=O)o1)OC1(CC3)CC2=C(O1)C(=O)c1c(O)c(OC)cc(OC)c1C2=O (configuration not stated)
active: [1] 13.3 µM | [16] 3.31 µM
not listed: [8] | [9] | [14] | [17] | [18] | [20]
inactive: all other assays above

CN1CC[C@]23c4ccccc4N[C@H]1[C@]21CCN(C)[C@H]3Nc2ccccc21
inactive: all assays above

C/C(=C\[C@H](C)C(=O)C[C@H](O)CC1CC(=O)NC(=O)C1)[C@@H]1OC(=O)CCCC/C=C/C[C@@H](O)[C@@H]1C
active: [8] 14.8 µM | [9] 2.64 µM | [10] 13.2 µM
not listed: [14] | [19]
inactive: all other assays above

CO/C=C/C(=O)c1cc2cnc3c(N)cc(=NC(=O)C(C)C)c([nH]1)c23
active: [8] 0.59 µM | [9] 0.132 µM | [19] 0.743 µM | [10] 0.295 µM | [14] 0.968 µM | [16] 3.31 µM
not listed: [1] | [3] | [5] | [17]
inactive: all other assays above

C/C(=C\CC[C@@H](C)[C@H]1CC[C@]2(C)C3=CCC4C(C)(C)[C@@H](O)C[C@@H](O)[C@]4(C)C3[C@H](O)C[C@@]12C)CO (some centres not stated)
not listed: [1] | [13] | [17]
inactive: all other assays above

C=C1CCC2C(C)(C(=O)O)CCC(CC/C(C)=C/C(=O)NC(CCC(N)=O)C(=O)O)[C@@]2(C)C1 (some centres not stated)
inactive: all assays above

CCC(=O)N[C@@H](C[C@H](C)C(Cl)(Cl)Cl)C(=O)N1C(=O)C=C(OC)[C@@H]1CC(C)C
not listed: [1] | [9] | [10] | [18]
inactive: all other assays above

C/C1=C/[C@@H](C)[C@H](O)[C@@H](O)/C=C/CC/C=C/C(=O)O[C@@H]1[C@H](C)C(=O)/C=C/CC1CC(=O)NC(=O)C1
active: [10] 2.09 µM
not listed: [9] | [19]
inactive: all other assays above

CC1=C2CC[C@]3(C)[C@H](CC=C4[C@@H]5CC(C)(C)CC[C@@H]5C(=O)[C@H](O)[C@]43C)[C@@]2(C)C=C(O)C1=O
not listed: [1] | [16]
inactive: all other assays above

CC(C)=CCCC(C)(O)[C@H]1CC=C(C)C(O)C1 (some centres not stated)
inactive: all assays above

COC(=O)C1=C[C@]23C[C@@H](C)CC[C@@H]2[C@@]2(C)CC[C@@H](C(C)C)[C@@](O)(O3)[C@@H]12
not listed: [1] | [2] | [4] | [6] | [13] | [17]
inactive: all other assays above
